# Measured values reported in the supplement of paper PMC3334620.
# Over roughly 33,000 sequences, “E-score (-0.5 to 0.5)” has its median near -0.017; the highest 2% begin near 0.3. The sample as a whole holds a higher share of the highest values than the screen did.
# Biological target: T1, Sut1 (UniProt P53032)
# T1 sequence: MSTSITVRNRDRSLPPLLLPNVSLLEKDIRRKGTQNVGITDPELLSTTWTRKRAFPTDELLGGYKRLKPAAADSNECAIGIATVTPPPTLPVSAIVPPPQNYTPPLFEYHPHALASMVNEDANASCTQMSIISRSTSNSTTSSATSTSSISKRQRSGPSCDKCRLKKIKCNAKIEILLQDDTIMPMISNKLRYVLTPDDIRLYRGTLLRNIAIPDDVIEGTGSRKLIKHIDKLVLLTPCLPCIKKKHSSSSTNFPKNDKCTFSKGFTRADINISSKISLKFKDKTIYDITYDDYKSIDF
# Test: PBM E-score (8-mer binding enrichment) (E-score (-0.5 to 0.5)); higher = stronger / more preferred TF binding
# Conditions: protein concentration: 200 nM; construct: GST-full length
# Procedure, shortened: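 E-scores (a modified Wilcoxon-Mann-Whitney statistic) were assigned by the Universal PBM Analysis Suite to every ungapped eight-base word pooled with its reverse complement. The input came from universal all-10-mer Agilent arrays made double-stranded by primer extension and probed with GST-tagged yeast transcription factors at about 100-200 nM. Fluorescent anti-GST detected bound protein, and masliner normalised the scans.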
row,Sequence,PBM E-score
1,CCCACTAG,-0.248
2,TATCGGAA,0.26
3,CGTCCTTA,-0.176
4,GTCGCAAA,0.131
5,CTTTTACC,0.149
6,GTAGGAGA,-0.0911
7,AGTTAAAG,0.0654
8,ACCCGGAG,0.416
9,GATGGTGC,-0.409
10,CAGCATTC,-0.193
11,ATTTCGGA,0.396
12,ACTGGGGC,-0.231
13,GACACCCA,-0.118
14,CCCCGGGG,0.198
15,TGCCTAAA,-0.00993
16,AGTCCGGG,0.485
17,ACCTCGGA,0.404
18,CATCCGGA,0.292
19,CTTCCGGA,0.347
20,GCTTTTTA,0.161
21,GGTGTAGA,-0.149
22,ATAAGTTC,0.261
23,ACGCAAAC,-0.0168
24,AACAAATA,0.201
25,AGTCCCGG,0.1

row,Sequence,PBM E-score
1,GGCACTCA,-0.374
2,CATCGGAC,0.37
3,TGAGTAAA,0.0705
4,ACCGTAGA,0.0336
5,CGGAGTCC,0.486
6,AACTTATG,0.0687
7,CCACTCCA,-0.174
8,CGGTCGGA,0.211
9,ACCGGCGA,-0.0414
10,CTCTAAAG,-0.0246
11,GGGAATTA,0.143
12,CGTACTCA,0.0162
13,AGCGGACT,0.406
14,ATACAATC,0.236
15,TATTCGCA,0.0506
16,CGATTGAG,-0.0533
17,CAAACAAA,0.161
18,ATATACTC,0.197
19,GTCCTCAC,-0.0725
20,CTTAATAA,0.217
21,CGCCCGGC,-0.0194
22,AACCAGTC,0.173
23,AATTGCAG,0.0512
24,TAACCGTA,-0.0185
25,CTTGGAGA,-0.00672

row,Sequence,PBM E-score
1,CCTCCCGA,-0.289
2,AATCCGAC,0.0553
3,TCTTAGAA,0.283
4,GGTCCGCA,0.241
5,AAGCTCCG,0.455
6,GCATGCGA,0.0246
7,CGAACTCC,0.391
8,CTACCAGC,-0.212
9,GGTTCGCA,-0.0674
10,CAACGGAC,0.291
11,CCACACGG,-0.0635
12,AGAGCGGA,0.318
13,CATTGCTC,0.1
14,ATAAATAT,0.341
15,CGCCGTTA,-0.0973
16,GTCCGCTA,0.258
17,AACGGACG,0.0275
18,CCGGAGAC,0.328
19,AAATTATC,0.281
20,CATACGGA,0.303
21,AGCCTCAG,-0.139
22,AGAATTCA,0.115
23,ATATATAA,0.351
24,CACTCCGC,0.367
25,GACGGAGA,0.277

row,Sequence,PBM E-score
1,GTCAGGAC,-0.206
2,AAAATTAC,0.237
3,AGAGTCCA,-0.0986
4,CCATACAA,0.0626
5,GCCTTGGA,-0.0418
6,ATTGAAAC,0.184
7,ACGGACAG,-0.0929
8,CTACGGAC,0.169
9,CTTCTTCA,-0.102
10,ACTGCTCC,-0.0101
11,ACGGAGTC,0.46
12,CAAGTTTA,0.0197
13,AGAAATGG,-0.012
14,CCTCCGCG,-0.0947
15,CATCTAAG,-0.107
16,GTTTCGTA,0.0481
17,ATACGGAG,0.362
18,AGCCGGAC,0.342
19,GCAGGTAC,-0.132
20,ACAACTCC,0.431
21,ATTAATAA,0.265
22,ACTCGGCT,-0.079
23,AGTGGCCA,-0.202
24,AGGAGTGA,-0.0299
25,AGCCGGAG,0.371

row,Sequence,PBM E-score
1,CACTAAGG,-0.146
2,GCTCTACA,-0.121
3,AGGAGTAC,-0.106
4,AATACAAG,0.123
5,AGATATAT,0.301
6,ATACATTA,0.234
7,AGCATATA,0.102
8,ATAGCCCC,-0.325
9,ATACCGGG,0.0371
10,ATCTGCAG,0.0906
11,GAATATGA,0.0941
12,ACGGAGCA,0.207
13,GTAACGGA,0.329
14,GAATTCGA,0.0801
15,CGAAGATA,0.132
16,ATAATTAG,0.235
17,AATAATTA,0.329
18,TACGGAGA,0.32
19,CGATTCCG,0.314
20,TCCGTCCA,0.316
21,ATGTTCGG,0.181
22,AGCCAAAT,0.14
23,GTATCGGA,0.281
24,CGGGGTTC,0.398
25,AACCCGTA,-0.0786

row,Sequence,PBM E-score
1,CCGTCCGA,0.0411
2,CCGGTCAG,-0.0559
3,CTTCCATA,0.00613
4,ATGAATAC,0.132
5,ATTTTTAA,0.249
6,ATTTTCGC,0.0665
7,GTATACAC,-0.0284
8,ATAGTCCG,0.473
9,GATACTAA,0.141
10,GTCTATCA,0.101
11,AAAGTTCT,0.149
12,TACCGGTA,0.0972
13,AAGGTTGA,0.0981
14,TCCGAGCA,0.307
15,ATCATACG,0.157
16,CATATGTC,-0.0849
17,CCTGTTTC,-0.0625
18,ACGCACTA,-0.0472
19,AACACCGG,0.301
20,ACTTCAAG,0.0849
21,AAGAGTCG,0.00242
22,ATGTTGGC,-0.0785
23,AGCTCCCG,-0.173
24,CATATATG,0.0281
25,AAGAGATC,-0.168

row,Sequence,PBM E-score
1,TCCGGCAA,0.33
2,GCATTAAA,0.0763
3,CACTCCTC,-0.176
4,ACGCGGAA,0.112
5,AATATACT,0.277
6,CTTTATTA,0.261
7,AATAATTC,0.268
8,GAACCCTC,-0.17
9,GAAACTAC,0.145
10,GTTACACA,-0.2
11,ATCTCCGG,0.478
12,ACCAACAA,0.299
13,AAATGTAT,0.304
14,CGATACTA,0.193
15,ATGAACCC,0.00896
16,GCGCCGGA,0.196
17,TCCGATAA,0.387
18,AGCGGACA,0.107
19,TCCGGAGA,0.409
20,CACTTATA,0.0975
21,TGATCGCA,-0.221
22,AATCCCAG,0.0474
